Measurements published in PubChem BioAssay.

Target: Torsin-1A-interacting protein 1 (Homo sapiens) (UniProt Q5JTV8)
Assay: compound microarray binding of lysate hLAP1 – cell lysate, small-molecule microarray, COS7 lysate, 635/667 nm fluorescence, primary screen (AID 1116)
Conditions: 635 nm fluorescence, higher = more signal

Sequence of Torsin-1A-interacting protein 1 (Homo sapiens) (Q5JTV8 whole entry, looked up): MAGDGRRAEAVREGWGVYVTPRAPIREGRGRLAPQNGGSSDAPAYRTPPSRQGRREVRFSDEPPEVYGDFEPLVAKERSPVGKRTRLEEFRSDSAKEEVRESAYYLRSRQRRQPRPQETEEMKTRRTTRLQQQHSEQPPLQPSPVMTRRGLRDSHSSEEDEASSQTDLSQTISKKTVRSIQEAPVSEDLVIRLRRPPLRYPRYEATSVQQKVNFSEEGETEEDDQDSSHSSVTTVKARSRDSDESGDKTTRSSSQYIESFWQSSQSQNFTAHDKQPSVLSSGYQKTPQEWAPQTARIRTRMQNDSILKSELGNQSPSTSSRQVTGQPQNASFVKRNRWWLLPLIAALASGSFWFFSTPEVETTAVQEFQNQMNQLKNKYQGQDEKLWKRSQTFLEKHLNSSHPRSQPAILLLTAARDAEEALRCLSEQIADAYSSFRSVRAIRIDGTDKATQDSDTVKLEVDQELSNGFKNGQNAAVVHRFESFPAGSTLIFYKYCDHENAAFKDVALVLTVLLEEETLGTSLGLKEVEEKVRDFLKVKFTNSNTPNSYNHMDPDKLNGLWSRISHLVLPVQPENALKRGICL

SMILES | composite z-score
C[C@@H]1NC(=O)[C@@H](Cc2ccccc2)NC(=O)[C@@]23C(=O)N[C@@H](Cc4ccccc4)C2[C@H](C)[C@@]2(C)O[C@H]2C3/C=C/C/C=C\CNC1=O (stereo partly specified) | -0.0991
COc1cccc(C)c1NC(=O)O[C@H]1[C@H](OC(=O)Nc2ccc3c(c2)OCO3)[C@@H](OC(=O)Nc2ccc3c(c2)OCO3)[C@@H](OC)O[C@@H]1CO | 1.5
C=C(COC)/C(=C/C[C@H](OC(=O)c1ccncc1)c1ccc(CO)o1)c1cnc2ccccc2c1 | 0.865
CC(C)=C1C(=O)C(c2ccccc2)=C2CN3C(=O)N(CCc4ccccc4)C(=O)[C@]3(Cc3ccc(C(F)(F)F)cc3)[C@H]21 | 0.759
CCCCNC(=O)c1ccc(C#CC(C)(C)C)c(OC(C)=O)c1 | 0.5
C=CCC(OC(C)=O)[C@@H]1[C@@H](N(Cc2cccc3ccccc23)C(=O)Cc2ccc(OC)cc2)c2cc(OCCCO)ccc2N1C(=O)c1ccc(-c2ccccc2)cc1 (stereo partly specified) | 0.435
COc1cc(NN2C(C(O)c3ccc(N(C)C)cc3)C=CC3C(=O)N(c4ccccc4)C(=O)C32)cc(OC)c1OC (stereo unspecified) | 0.639
CCCC[C@@H](O)C1=C(COC)C[C@H]2C(=O)N(C)C(=O)[C@H]2[C@H]1CO | 0.13
CC1CC/C=C\[C@H]2OC34C=CCN(c5ccc6ccccc6c5)C(=O)[C@H]3N(CCCO)C(=O)[C@@H]4C2C(=O)O1 (stereo partly specified) | -0.406
CC(C)C(CO)N1C(=O)[C@@H]2[C@H]3C(=O)OCC=C[C@H]3OC23C=CCN(c2ccc(Cl)cc2)C(=O)[C@@H]13 (stereo partly specified) | -0.344
CCCN1C(=O)[C@@]2(Cc3ccccc31)N=C(c1ccc(OCCCO)cc1)O[C@H]2c1ccccc1 | 1.28
